Measurements published in PubChem BioAssay (Tox21).
Records with an inconclusive call do not appear. Entries that show only a call come without a potency. A number with no mark means an inactive call. Active and inactive are the calls of the source. Calls come from the whole dose curve.

The compounds below were run against Thyrotropin receptor (Homo sapiens) (UniProt P16473) (assay: qHTS assay to identify small molecule antagonists of the thyroid stimulating hormone receptor (TSHR) signaling pathway (AID 1259385; note: nearly all actives have a fitted effect of over 20% in size)). Conditions: TSHR-HEK293 cAMP HTRF, TSH-stimulated antagonist mode; series mostly up to 92.4 µM.
Outline: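 TSHR-HEK293 cells were plated and held 18 h at 37C/5% CO2, then given compound plus Ro20-1724 and stimulated with TSH at 1.5 ng/mL final. After 30 min at room temperature, cAMP was detected with cAMP-d2/anti-cAMP-cryptate (1 h) by fluorescence.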

Sequence of Thyrotropin receptor (Homo sapiens) (P16473 whole entry, looked up): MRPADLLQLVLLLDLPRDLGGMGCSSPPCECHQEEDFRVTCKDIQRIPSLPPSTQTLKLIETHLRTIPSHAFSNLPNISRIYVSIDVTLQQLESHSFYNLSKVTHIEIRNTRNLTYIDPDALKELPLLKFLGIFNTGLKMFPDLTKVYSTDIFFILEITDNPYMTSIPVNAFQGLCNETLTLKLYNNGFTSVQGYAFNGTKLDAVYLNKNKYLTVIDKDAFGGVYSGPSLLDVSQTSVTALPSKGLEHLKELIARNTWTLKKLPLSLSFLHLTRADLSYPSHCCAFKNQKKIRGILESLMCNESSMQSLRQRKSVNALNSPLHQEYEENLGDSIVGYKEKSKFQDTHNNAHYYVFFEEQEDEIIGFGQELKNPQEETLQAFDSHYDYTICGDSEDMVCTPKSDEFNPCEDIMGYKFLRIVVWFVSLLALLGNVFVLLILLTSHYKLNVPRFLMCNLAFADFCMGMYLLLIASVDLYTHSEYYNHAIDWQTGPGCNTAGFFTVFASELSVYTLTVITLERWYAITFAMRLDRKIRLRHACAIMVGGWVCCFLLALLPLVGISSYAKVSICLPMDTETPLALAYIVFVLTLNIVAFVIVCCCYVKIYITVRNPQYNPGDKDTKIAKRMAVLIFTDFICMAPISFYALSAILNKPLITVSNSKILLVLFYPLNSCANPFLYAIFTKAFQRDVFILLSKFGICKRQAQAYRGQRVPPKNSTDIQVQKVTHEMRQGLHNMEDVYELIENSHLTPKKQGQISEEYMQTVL

SMILES	Potency	activity change, negative = inhibition
O=C1NC(=O)c2cccc3cccc1c23	inactive	–
Cc1ccc(NC(=O)N(C)C)cc1NC(=O)N(C)C	inactive	–
O=C(O)c1cccc(Oc2ccccc2)c1	inactive	–
Nc1c(Cl)cc(Cl)cc1[N+](=O)[O-]	inactive	–
C=C(C)c1ccccc1	inactive	–
N[C@@H](Cc1cc(I)c(O)c(I)c1)C(=O)O	inactive	–
CCCCCc1ccco1	inactive	–
CSCC[C@H](NC(=O)[C@H](Cc1c[nH]c2ccccc12)NC(=O)CCNC(=O)OC(C)(C)C)C(=O)N[C@@H](CC(=O)O)C(=O)N[C@@H](Cc1ccccc1)C(N)=O	inactive	–
CCCCCCOC(=O)CCCCC	inactive	–
O=C(Nc1ccc(C(=O)O)c(O)c1)c1ccccc1	inactive	–
COC(OC)OC	inactive	–
CC(C)COC(=O)COc1cc(Cl)c(Cl)cc1Cl	inactive	–
BrC(Br)C(Br)Br	inactive	–
O=c1[nH][nH]c(=O)c2cc([N+](=O)[O-])ccc12	inactive	–
C1CCCCC1	inactive	–
COC(=O)CC(C(C)=O)C(=O)OC (stereo not drawn)	inactive	–
NC(=O)c1ccccc1[N+](=O)[O-]	inactive	–

SMILES	Potency	activity change, negative = inhibition
CC[C@H]1OC(=O)[C@H](C)[C@@H](O[C@H]2C[C@@](C)(OC)[C@@H](O)[C@H](C)O2)[C@H](C)[C@@H](O[C@@H]2O[C@H](C)C[C@H](N(C)C)[C@H]2O)[C@](C)(O)C[C@@H](C)CN(C)[C@H](C)[C@@H](O)[C@]1(C)O	inactive	–
SCCc1cnccn1	inactive	–
Cc1ccc(N(CC2=NCCN2)c2cccc(O)c2)cc1	inactive	–
O=S(=O)(O)CO	inactive	–
O=C(c1ccccc1)c1ccc(O)cc1	inactive	–
CC(CCc1ccc(O)cc1)NCCc1ccc(O)c(O)c1 (stereo not drawn)	inactive	–
Oc1ccc2c(c1)Cc1ccccc1-2	inactive	–
O=C(O)CO	inactive	–
CCCCCCCCCCCCCOS(=O)(=O)O	inactive	–
CCC(Cl)CC(Cl)C(Cl)C(Cl)C(Cl)C(C)Cl (stereo not drawn)	–	-0.191% [at 19 µM]
COc1cc(NCc2ccc3nc(N)nc(N)c3c2C)cc(OC)c1OC	inactive	–
ClC1=C(Cl)C1(Cl)Cl	inactive	–
Cc1ccc(Nc2c(F)cccc2Cl)c(CC(=O)O)c1	inactive	–
CCSC(=O)N(CC)CC	inactive	–
CC(C)C(=O)OCCOc1ccccc1	inactive	–
CCCCCCCCCCCSCC(=O)O	inactive	–
